Experimental data taken from PubChem BioAssay AID504339 (National Center for Advancing Translational Sciences (NCATS), 2011).
In all, about 390,000 compounds went through this assay and about 17,000 (4.4%) were called active. Inconclusive results (about 8%) are left out. The full list was thinned out, with actives kept by preference. A number with no mark means an inactive call. The call rests on the fitted dose curve; in most records, active means well fitted inhibition curve with a large enough effect; inconclusive means small, poorly fitted or top-dose-only effect; inactive means no such curve, though single readings can be large or run the other way.

The compounds below were run against Lysine-specific demethylase 4A (Homo sapiens) (UniProt O75164) (assay: qHTS Assay for Inhibitors of JMJD2A-Tudor Domain). Conditions: AlphaScreen JMJD2A-Tudor / H3K4me3 peptide binding; series mostly up to 114 µM; activity change, negative = inhibition: at the top concentration.
Further: nearly all actives have a fitted effect of over 50% in size.
On the % scale 0 is the no-effect control and ±100 the full control effect; potency means the concentration at half of the fitted maximal effect.

Lysine-specific demethylase 4A (Homo sapiens), sequence (O75164 whole entry, looked up, the tested form may be a part): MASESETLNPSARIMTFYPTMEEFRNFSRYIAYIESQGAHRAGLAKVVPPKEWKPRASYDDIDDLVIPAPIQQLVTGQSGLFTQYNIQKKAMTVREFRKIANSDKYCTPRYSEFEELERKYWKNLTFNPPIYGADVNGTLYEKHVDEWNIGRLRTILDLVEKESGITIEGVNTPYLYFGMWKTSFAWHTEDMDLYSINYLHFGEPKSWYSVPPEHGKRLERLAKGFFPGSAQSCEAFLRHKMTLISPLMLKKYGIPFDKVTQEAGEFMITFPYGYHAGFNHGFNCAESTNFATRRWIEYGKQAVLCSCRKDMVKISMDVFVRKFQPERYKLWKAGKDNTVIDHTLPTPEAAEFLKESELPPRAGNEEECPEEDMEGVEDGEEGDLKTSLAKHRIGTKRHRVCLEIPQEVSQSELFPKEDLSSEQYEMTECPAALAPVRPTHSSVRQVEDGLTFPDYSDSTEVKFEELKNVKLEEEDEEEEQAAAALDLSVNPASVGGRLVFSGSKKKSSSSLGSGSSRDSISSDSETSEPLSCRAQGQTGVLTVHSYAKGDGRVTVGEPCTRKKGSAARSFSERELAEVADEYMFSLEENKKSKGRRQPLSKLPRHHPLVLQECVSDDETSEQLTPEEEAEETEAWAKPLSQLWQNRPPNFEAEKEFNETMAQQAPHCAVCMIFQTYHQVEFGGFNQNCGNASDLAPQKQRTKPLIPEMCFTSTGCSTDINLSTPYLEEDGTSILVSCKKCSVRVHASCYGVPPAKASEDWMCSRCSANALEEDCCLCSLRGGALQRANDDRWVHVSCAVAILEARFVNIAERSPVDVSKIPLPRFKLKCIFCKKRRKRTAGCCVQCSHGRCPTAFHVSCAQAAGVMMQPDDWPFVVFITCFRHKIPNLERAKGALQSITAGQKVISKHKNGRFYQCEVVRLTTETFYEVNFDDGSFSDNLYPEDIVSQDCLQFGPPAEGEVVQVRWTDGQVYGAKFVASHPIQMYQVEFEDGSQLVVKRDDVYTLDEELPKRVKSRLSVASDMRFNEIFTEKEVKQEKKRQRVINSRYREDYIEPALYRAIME

Structure (SMILES)	Potency	activity change, negative = inhibition [%]
COC(=O)c1c(NC(=O)C(=O)N2CCCCC2)sc2c1CC(C)(C)OC2		-1.38
COc1ccc(C(=O)CCc2ccccc2O)c(OC)c1		-12.3
CC1CCN(CC(O)COc2ccc(C(=O)c3ccccc3)cc2)CC1 (centres undefined)		-12.1
COc1ccc(-c2onc(C)c2C)cc1S(=O)(=O)NCC1CCN(Cc2cccc(F)c2)CC1		-17.2
CCS(=O)(=O)c1cc([N+](=O)[O-])c(Sc2ccccc2N)s1	44.7 µM (active)	
COc1cc(Cl)c(C)cc1NC(=O)CCc1nc2cccnc2n1Cc1cccs1		-17.5
CCc1ccc(NC(=O)CN2C(=O)CCSc3ccc(S(=O)(=O)N4CCCC4)cc32)cc1		-8.95
COCCNC(=O)c1cc(-c2cccc(Cl)c2)on1		-21.2
Cc1oc2c(c1C(=O)N1CCOCC1)C(=O)c1ccccc1C2=O		-5.52
Cc1ccccc1CSc1nnc(-c2ccccn2)n1N	31.6 µM (active)	
O=C(Nc1cc(C(F)(F)F)ccc1Cl)c1nc2ccccc2nc1N1CCCCC1		-28
CN(C)CCOC1c2ccccc2-c2ccccc21	1.41 µM (active)	
Cc1cc(NC(=O)CC(C)C)cc(-c2nc3ncccc3o2)c1O		-10.4
CCOc1ccc(CCNC(=O)c2c(C)oc3ncn(C)c(=O)c23)cc1		2.91
O=C(Cc1nn[nH]n1)NCCC1=CCCCC1	50.1 µM (active)	
CCOC(=O)c1ccccc1NC(=O)c1sc2nc(-c3ccc(F)cc3)cn2c1C		-18.2
CCCC(=O)Nc1cc2nn(-c3ccccc3)nc2cc1C		1.96
O=C(CN1C(=O)/C(=C\c2ccc(C(F)(F)F)cc2)Sc2ccccc21)NCc1ccco1		-13.2
CCOC(=O)C1CCCN(C(=O)Cn2ncc3c(=O)oc4ccc(C)cc4c32)C1 (centres undefined)		-15.3
COc1ccc(CNC(=O)c2cc3c(=O)[nH]c4ccccc4c3s2)cc1		4.33
Cc1ccccc1CN1CCC(CNC(=O)c2cc3ccc4cccnc4c3[nH]2)CC1		-27.2
O=C(N/N=C/c1cc(Cl)cc([N+](=O)[O-])c1O)C(O)(c1ccccc1)c1ccccc1	50.1 µM (active)	
O=C(Cc1ccc(Cl)cc1)c1ccccc1		6.9
CCOc1ccc(NC(=O)CCS(=O)(=O)c2cccc3nsnc23)cc1		-25
C=CC[n+]1c(-c2ccc(C)cc2)csc1NNC(=O)Nc1ccccc1	28.2 µM (active)	

Structure (SMILES)	Potency	activity change, negative = inhibition [%]
O=C(CSc1ncc(-c2ccccc2)[nH]1)Nc1ccc(F)cc1F		-25.7
Cc1ccc2cc(CCNC(=O)c3c(-c4ccccc4Cl)noc3C)c(=O)[nH]c2c1		-5.52
COc1ccc(CCNC(=O)c2cnc3sc(N4CCCCCC4)nn3c2=O)cc1OC		-12.7
CCOC(=O)C1(CCOc2ccccc2)CCN(Cc2ccc(C#CCCO)cc2)CC1		-15.1
COc1cc(Br)c(-c2sc(Nc3ccccc3)n[n+]2-c2ccccc2)cc1OC		-35.2
Cc1nc2c(c(C)nn2-c2ccccc2)c(C)c1CCC(=O)NCCc1ccc(Cl)cc1		-8.72
O=C1CCCCN1CCCC(=O)N1CCCC(Nc2ccc(F)cc2)C1 (centres undefined)		-26.6
CCOc1ccc(NC(=O)CSc2c3c(nc4ccccc24)CCCC3)cc1		-19
COc1ccc(CCNC(=O)c2cn(C)c3ccc(S(=O)(=O)N(C)C4CCCCC4)cc3c2=O)cc1OC		-4.33
O=C(Nc1cc(C(F)(F)F)ccc1Cl)c1ccc2c(c1)CCN2S(=O)(=O)c1ccccc1		3.14
Cc1ncc(CO)c(/C=N/NC(=O)c2cccc(S(=O)(=O)N3CCCC3)c2)c1O	22.4 µM (active)	
Cc1cc(C(=O)Nc2cccc(C(F)(F)F)c2)c2c(C)nn(-c3cccc(F)c3)c2n1		20.1
CCOc1ccc(C2c3[nH]c4ccccc4c3CCN2Cc2cn(CC)nc2C)cc1 (centres undefined)		-29.1
Cc1ccc(N=C2NC(=O)/C(=C/C=C/c3ccco3)S2)cc1C	39.8 µM (active)	
Cc1ccc(S(=O)(=O)N2CCC(C(=O)N3CCCCCCC3)CC2)cc1		-7.56
C/C(CC(=O)NC(C)c1ccccc1)=N\NC(N)=S (centres undefined)	31.6 µM (active)	
Cc1cc2c(s1)c1cnn(Cc3c(F)cccc3Cl)c(=O)c1n2C		-4.79
CC(C)(C)OC(=O)N1CCC(c2c(C(=O)N3CCc4ccccc4C3)cnn2-c2ccc(F)cc2)CC1		-18.4
CCOc1ccc(-n2c(SCC(=O)NCc3ccccc3)nc3n[nH]c(C)c3c2=N)cc1		-6.09
Cc1cc(=O)c2cc(C(=O)Nc3cccc(C)c3C)ccc2[nH]1		-3.31
O=C(/C=C/c1ccccc1)N1CCN(Cc2cc(=O)n3nc(-c4ccccc4F)sc3n2)CC1		-0.325
CC(C)(C)c1ccc(CN2C(=O)c3ccccc3S2(=O)=O)cc1		39.4
O=C(CN1C(=O)S/C(=C\c2ccccc2F)C1=O)NCCCn1ccnc1		-14.5
COc1ccccc1Nc1ncnc2c1oc1ccccc12		17.7
